Potency data for 19 compounds are collected here from PubChem BioAssay (NCATS).

Inconclusive results are not listed. A call without a number means that no potency is given here. Calls of active or inactive are those of the source. Calls follow the shape of the full dose curve.

The nature of the experiment: A High-Content qHTS Against Drug Library for the Identification of Small Molecules that Inhibit DYT1 Early Onset Primary Dystonia-Associated Cell Pathology (AID 1645839). The settings on record: HEK293 Flp-In EGFP-delE TorsinA, punctate imaging, 48 h; series mostly up to 46.1 µM. Summed up:
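Readout: %pathology, the punctate EGFP-TorsinA distribution from imaging, as the primary channel and cell count as the toxicity counterscreen. HEK293 Flp-In cells expressing delE TorsinA were induced with tetracycline and treated with compound for 48 h.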
For orientation: qHTS replaces the single test concentration by a dilution series.
As for `O=C(O)c1ccc(OCCN2CCCCC2)cc1`, the Potency result was “inactive”. Next, `CC(COc1ccccc1)NN` (centres undefined): “inactive”; `Cc1coc2ccccc2c1=O`: “inactive”; `C=CCOc1cc(Cl)ccc1C(=O)NCCN(CC)CC`: “inactive”. The entry for `CC(C)=CCC/C(C)=C/CC/C(C)=C/CCC(=O)OC/C=C(\C)CCC=C(C)C` is “inactive”; for `CCn1ccc(NS(=O)(=O)c2ccc(N)cc2)nc1=O` it is “inactive”.

`N#CSCC(=O)O`: the Potency result was “inactive”. In the case of `O=C(Oc1ccccc1)c1cccc(C(=O)Oc2ccccc2)c1`, the Potency result was “inactive”.

For the compound `CC(=O)N[C@@H](CCC(N)=O)C(=O)O`, the Potency result is “inactive”. On to `CCC1(c2cnc[nH]2)Cc2ccccc2C1`, for which the Potency result is “inactive”.

As for `CCN1CCN(C(=O)N[C@@H](C(=O)N[C@@H]2C(=O)N3[C@@H]2SC(C)(C)[C@H]3C(=O)O)c2ccccc2)C(=O)C1=O`, the Potency entry was “inactive”. On to `COC(=O)/C=C\C(=O)OC`, for which the Potency result is “inactive”.

For `CCCC(CCC)(C(=O)OCC)C(=O)OCC`, the Potency result is “inactive”. Next, `CCc1cc(S(=O)(=O)O)c2cc(C(C)C)cccc1-2`: “inactive”.

In the case of `C1=CC2C3C=CC(C3)C2C1` (centres undefined), the Potency result is “inactive”. Next, `COc1ccc(/C(C)=C/C(=O)O)c(OC)c1`: “inactive”.

Turning to `O=C1c2ccccc2CCc2ccccc21`, the Potency result was “inactive”.

As for `COc1cc(C=O)ccc1O`, the Potency entry was “inactive”.

Consider `COC(=O)c1cc(S(N)(=O)=O)ccc1OC`, for which the Potency result was “inactive”.
